Test results reported in PubChem BioAssay (Tox21).
Records with an inconclusive call do not appear. Active and inactive are the calls of the source. The call rests on the fitted dose curve; in most records, active means well fitted cell-killing curve with a large enough effect in the repeat runs; inconclusive means weak or mixed curves, or effect the other way; inactive means flat fitted curve, though single readings scatter.

Test: cAMP Responsive Elements (CRE) small molecule antagonists, cell-based qHTS assay: qHTS cell viability counter screen (AID 2060913); further: nearly all actives have a fitted effect of over 40% in size
Settings: CRE-bla HEK293T viability, CellTiter-Glo luminescence, 5 h; series mostly up to 92.4 µM; viability change, negative = cytotoxic: at the top concentration
Procedure, shortened: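 Steps: cells plated and held 18 hrs at 37 C/5% CO2; compounds and NKH477 (0.25 uM final) added; 3 hrs incubation; reporter substrate read; CellTiter-Glo added to measure cytotoxicity by luminescence.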
On the % scale 0 is the no-effect control and ±100 the full control effect.

SMILES | viability change, negative = cytotoxic | Potency
Cc1ccccc1C(=O)Nc1ccc(C(=O)N2CCCC(N(C)C)c3ccccc32)cc1 (stereo not given) | 5.66% [at 42.5 µM] (inactive) | –
C=COCCOCCOCCOC=C | -1.6% (inactive) | –
CCOc1cc(OCC)c(C(C)=O)cc1OCC | 0.224% (inactive) | –
COc1c2ccoc2cc2oc(=O)ccc12 | – | inactive
C[C@@H]1CN(c2c(F)c(N)c3c(=O)c(C(=O)O)cn(C4CC4)c3c2F)C[C@H](C)N1 | -4.19% [at 18.9 µM] (inactive) | –
CCCCCCCCCCCCCCN(C)C | 8.85% [at 18.9 µM] (inactive) | –
COC(=O)C(C)=O | 21.1% (inactive) | –
CCCCCOC(=O)c1ccc(O)cc1 | -13% (inactive) | –
CC(Oc1c(Cl)cccc1Cl)C1=NCCN1 (stereo not given) | 0.0926% [at 42.5 µM] (inactive) | –
COC(=O)C(C)(C)C | -13.5% (inactive) | –
CC(C(=O)O)c1ccc(C(=O)c2cccs2)cc1 (stereo not given) | 1.03% [at 42.5 µM] (inactive) | –
Cc1onc(-c2ccccc2Cl)c1C(=O)N[C@@H]1C(=O)N2[C@@H]1SC(C)(C)[C@@H]2C(=O)O | 1.47% [at 42.5 µM] (inactive) | –
FC(F)(F)C(F)(F)C(F)(F)C(F)(F)C(F)(F)C(F)(F)C(F)(F)C(F)(F)C(F)(F)C(F)(F)F | 10.4% [at 8.39 µM] (inactive) | –
O=C(CS)Nc1ccccc1 | -2.33% [at 42.5 µM] (inactive) | –
O=C(O)c1ccc(O)cc1O | 3.46% (inactive) | –
OC[C@@H](O)[C@@H](O[C@@H]1O[C@H](CO)[C@H](O)[C@H](O)[C@H]1O)[C@H](O)[C@@H](O)CO | – | inactive
O=c1c2ccccc2oc2ccccc12 | -11% (inactive) | –
CC(=O)c1ccc(O)cc1 | – | inactive
O=C1N(c2ccccc2)c2ccccc2C1(Cc1ccncc1)Cc1ccncc1 | -0.0861% [at 42.5 µM] (inactive) | –
CC(C)=CCC/C(C)=C/CC/C(C)=C/C(=O)OCC(=O)[C@@]1(O)CC[C@H]2[C@@H]3CCC4=CC(=O)C=C[C@]4(C)[C@H]3[C@@H](O)C[C@@]21C | -1.16% [at 42.5 µM] (inactive) | –

SMILES | viability change, negative = cytotoxic | Potency
CC(C)(C)OC(=O)c1cccc(N)c1 | 14.3% (inactive) | –
CCCC1CCOC(C)S1 (stereo not given) | -4.15% (inactive) | –
CC(=O)OC/C=C(\C)CCC=C(C)C | -6.07% (inactive) | –
c1ccc2c(c1)Cc1ccccc1-2 | – | inactive
CNC1CCCN(c2c(F)cc3c(=O)c(C(=O)O)cn(C4CC4)c3c2OC)C1 (stereo not given) | -1.96% [at 42.5 µM] (inactive) | –
CC12CCCC=C1C(=O)OC2=O (stereo not given) | -0.7% (inactive) | –
COc1ccc2nc(SCc3ncc(C)c(OC)c3C)[nH]c2c1 | 6.29% [at 42.5 µM] (inactive) | –
CNC(=O)c1c(I)c(NC(=O)CCCCC(=O)Nc2c(I)c(C(=O)O)c(I)c(C(=O)NC)c2I)c(I)c(C(=O)O)c1I | -1.7% [at 42.5 µM] (inactive) | –
CC(C)[N+](C)(CCOC(=O)C1c2ccccc2Oc2ccccc21)C(C)C | – | inactive
CC(C)COC(=O)C(C)C | -1.93% (inactive) | –
CNC(=O)N(c1ccccc1)c1ccccc1 | 0.18% (inactive) | –
COC1=CC(=O)C[C@@H](C)[C@]12Oc1c(Cl)c(OC)cc(OC)c1C2=O | – | inactive
CCC(C)N(C)C(=O)c1cc2ccccc2c(-c2ccccc2Cl)n1 (stereo not given) | 6.22% [at 42.5 µM] (inactive) | –
O=C(CCS)OCC(COC(=O)CCS)(COC(=O)CCS)COC(=O)CCS | -1.57% (inactive) | –
ClC1=C(Cl)C1(Cl)Cl | 7.86% (inactive) | –
CCCCCCOC(=O)c1ccc(O)cc1 | – | inactive
CCCC1CCC(=O)CC1 | -7.61% (inactive) | –
CC(C)(C)[C@@H](O)[C@@H](Cc1ccc(Cl)cc1)n1cncn1 | – | inactive
O=C1c2ccccc2C(=O)c2cc(O)ccc21 | -0.732% (inactive) | –
CCCN1C[C@H](CSC)C[C@@H]2c3cccc4[nH]cc(c34)C[C@H]21 | -1.86% [at 42.5 µM] (inactive) | –

Test: cAMP Responsive Elements (CRE) small molecule agonists, cell-based qHTS assay: qHTS cell viability counter screen (AID 2060914);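 further: viability read after 3 h of compound exposure; nearly all actives have a fitted effect of over 50% in size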
Settings: CRE-bla HEK293T viability, CellTiter-Glo luminescence, 5 h; series mostly up to 92.4 µM; activity change, negative = cytotoxicity: at the top concentration
Procedure, shortened: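 CRE-bla HEK 293T cells, plated 18 h at 37 °C, were exposed to compounds for 3 h at 37 °C/5% CO2. Viability was then measured in the same wells by CellTiter-Glo luminescence after 30 min at room temperature.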

SMILES | activity change, negative = cytotoxicity | Potency
Cc1ccccc1C(=O)Nc1ccc(C(=O)N2CCCC(N(C)C)c3ccccc32)cc1 (stereo not given) | 13.3% [at 42.5 µM] (inactive) | –
C=COCCOCCOCCOC=C | -3.34% (inactive) | –
CCOc1cc(OCC)c(C(C)=O)cc1OCC | -8.81% (inactive) | –
COc1c2ccoc2cc2oc(=O)ccc12 | – | inactive
C[C@@H]1CN(c2c(F)c(N)c3c(=O)c(C(=O)O)cn(C4CC4)c3c2F)C[C@H](C)N1 | -0.413% [at 18.9 µM] (inactive) | –
CCCCCCCCCCCCCCN(C)C | -15% [at 18.9 µM] (inactive) | –
COC(=O)C(C)=O | -15.2% (inactive) | –
CCCCCOC(=O)c1ccc(O)cc1 | -9.75% (inactive) | –
CC(Oc1c(Cl)cccc1Cl)C1=NCCN1 (stereo not given) | -8.77% [at 42.5 µM] (inactive) | –
COC(=O)C(C)(C)C | -1.59% (inactive) | –
CC(C(=O)O)c1ccc(C(=O)c2cccs2)cc1 (stereo not given) | -7.8% [at 42.5 µM] (inactive) | –
Cc1onc(-c2ccccc2Cl)c1C(=O)N[C@@H]1C(=O)N2[C@@H]1SC(C)(C)[C@@H]2C(=O)O | 24.7% [at 42.5 µM] (inactive) | –
FC(F)(F)C(F)(F)C(F)(F)C(F)(F)C(F)(F)C(F)(F)C(F)(F)C(F)(F)C(F)(F)C(F)(F)F | -0.902% [at 8.39 µM] (inactive) | –
O=C(CS)Nc1ccccc1 | 0.772% [at 42.5 µM] (inactive) | –
O=C(O)c1ccc(O)cc1O | 3.15% (inactive) | –
OC[C@@H](O)[C@@H](O[C@@H]1O[C@H](CO)[C@H](O)[C@H](O)[C@H]1O)[C@H](O)[C@@H](O)CO | – | inactive
O=c1c2ccccc2oc2ccccc12 | -6.68% (inactive) | –
CC(=O)c1ccc(O)cc1 | – | inactive
O=C1N(c2ccccc2)c2ccccc2C1(Cc1ccncc1)Cc1ccncc1 | -3.3% [at 42.5 µM] (inactive) | –
CC(C)=CCC/C(C)=C/CC/C(C)=C/C(=O)OCC(=O)[C@@]1(O)CC[C@H]2[C@@H]3CCC4=CC(=O)C=C[C@]4(C)[C@H]3[C@@H](O)C[C@@]21C | -13.4% [at 42.5 µM] (inactive) | –

SMILES | activity change, negative = cytotoxicity | Potency
CC(C)(C)OC(=O)c1cccc(N)c1 | 1.92% (inactive) | –
CCCC1CCOC(C)S1 (stereo not given) | 1.58% (inactive) | –
CC(=O)OC/C=C(\C)CCC=C(C)C | – | inactive
c1ccc2c(c1)Cc1ccccc1-2 | – | inactive
CNC1CCCN(c2c(F)cc3c(=O)c(C(=O)O)cn(C4CC4)c3c2OC)C1 (stereo not given) | 2.35% [at 42.5 µM] (inactive) | –
CC12CCCC=C1C(=O)OC2=O (stereo not given) | -5.54% (inactive) | –
COc1ccc2nc(SCc3ncc(C)c(OC)c3C)[nH]c2c1 | 18.9% [at 42.5 µM] (inactive) | –
CNC(=O)c1c(I)c(NC(=O)CCCCC(=O)Nc2c(I)c(C(=O)O)c(I)c(C(=O)NC)c2I)c(I)c(C(=O)O)c1I | -10.9% [at 42.5 µM] (inactive) | –
CC(C)[N+](C)(CCOC(=O)C1c2ccccc2Oc2ccccc21)C(C)C | 12.8% (inactive) | –
CC(C)COC(=O)C(C)C | -1.42% (inactive) | –
CNC(=O)N(c1ccccc1)c1ccccc1 | -1.67% (inactive) | –
COC1=CC(=O)C[C@@H](C)[C@]12Oc1c(Cl)c(OC)cc(OC)c1C2=O | – | inactive
CCC(C)N(C)C(=O)c1cc2ccccc2c(-c2ccccc2Cl)n1 (stereo not given) | 3.1% [at 42.5 µM] (inactive) | –
O=C(CCS)OCC(COC(=O)CCS)(COC(=O)CCS)COC(=O)CCS | -2.73% (inactive) | –
ClC1=C(Cl)C1(Cl)Cl | -3.42% (inactive) | –
CCCCCCOC(=O)c1ccc(O)cc1 | -17.8% (inactive) | –
CCCC1CCC(=O)CC1 | 2.21% (inactive) | –
CC(C)(C)[C@@H](O)[C@@H](Cc1ccc(Cl)cc1)n1cncn1 | -4.75% (inactive) | –
O=C1c2ccccc2C(=O)c2cc(O)ccc21 | 7.17% (inactive) | –
CCCN1C[C@H](CSC)C[C@@H]2c3cccc4[nH]cc(c34)C[C@H]21 | 5.01% [at 42.5 µM] (inactive) | –
